# Test results from PubChem BioAssay (Tox21).
# “And” between values parts separate entries of the source, which are not always exact repeats. Equal entries are not always repeated. A number with no mark means an inactive call. Records with an inconclusive call do not appear. Where a call stands in place of a potency, no number is given. The source made the active and inactive calls. Unless noted, calls follow the shape of the dose curve; as a rule, active = well fitted curve in the direction sought with a large enough effect in the repeat runs; inconclusive = weak or mixed curves; inactive = no such curve, though single readings can be large; an effect the other way counts as inactive or inconclusive.
# Columns and labels:
# [1] = qHTS assay for small molecule agonists of the p53 signaling pathway (AID 651631; calls by dose curve; also: nearly all actives have a fitted effect of over 15% in size)
# Procedure, shortened: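 Read-out is beta-lactamase FRET fluorescence measured 2 h after substrate addition at room temperature, in HCT-116 cells with a p53 response element-driven reporter exposed to compounds for 16 h at 37 °C.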
# [2] = qHTS assay for small molecules that induce genotoxicity in human embryonic kidney cells expressing luciferase-tagged ATAD5 (AID 651632); also: nearly all actives have a fitted effect of over 15% in size
# Procedure, shortened: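 Concentration-response screen for ATAD5 upregulation in HEK293T luciferase reporter cells; 16 hr treatment at 37C, then luminescence after 30 min with Amplite at room temperature.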
# [3] = qHTS assay for small molecule agonists of the p53 signaling pathway - cell viability (AID 651633; calls by dose curve;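 also: p53RE-bla HCT reporter cells with a stable beta-lactamase p53 reporter; series mostly up to about 83 µM; nearly all actives have a fitted effect of over 30% in size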)
# Procedure, shortened: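 Viability counter-read: CellTiter-Glo luminescence (30 min, room temperature) in the same p53RE-bla plates. These plates had been exposed to compounds for 16 h at 37 C.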
# [4] = qHTS assay for small molecule disruptors of the mitochondrial membrane potential - cell viability (AID 720634; calls by dose curve;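 also: human HepG2 liver cancer cells; series mostly up to about 83 µM; nearly all actives have a fitted effect of over 20% in size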)
# Procedure, shortened: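 In this qHTS format, HepG2 cells plated overnight were pinned with compound, incubated 1 hr, and assayed for ATP luminescence with CellTiter-Glo after m-MPI dye addition.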
# [5] = qHTS assay to test for compound auto fluorescence at 590 nm (red) in HepG2 cells (AID 720674)
# Procedure, shortened: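 1 hr compound incubation on HepG2 cells, 37 C, 5% CO2; plate read ex 540 nm / em 590 nm; intensities reported as Rose Bengal sodium equivalents.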
# [6] = qHTS assay to test for compound auto fluorescence at 535 nm (green) in HepG2 cells (AID 720675)
# [7] = qHTS assay to test for compound auto fluorescence at 460 nm (blue) in HEK293 cells (AID 720678)
# Procedure, shortened: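 Cells were seeded and left to adhere for 4-5 hr at 37C. Compounds were then pin-transferred. After an overnight incubation at 37C under 5% CO2, intrinsic fluorescence at 405/460 nm was measured and referenced to triamterene.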
# [8] = qHTS assay to test for compound auto fluorescence at 535 nm (green) in HEK293 cells (AID 720680)
# [9] = qHTS assay to test for compound auto fluorescence at 460 nm (blue) in HEK293 cell free culture (AID 720681)
# Procedure, shortened: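 Blue fluorescence (Ex 405/Em 460 nm, triamterene-equivalent) was read immediately after pin transfer of compound or DMSO into medium (DMEM, 10% FBS) without cells.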
# [10] = qHTS assay to test for compound auto fluorescence at 535 nm (green) in HEK293 cell free culture (AID 720682)
# Procedure, shortened: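 Fluorescein serves as the green reference fluorophore; each compound's intrinsic emission at 535 nm (excitation 485 nm) is reported as an equivalent amount of that dye, measured in serum-containing DMEM without cells.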
# [11] = qHTS assay to test for compound auto fluorescence at 460 nm (blue) in HepG2 cell free culture (AID 720685)
# Procedure, shortened: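 Cell-free plates of MEM plus 10% FBS received 23 nL compound or DMSO vehicle; blue-channel (405/460 nm) intensity scored against triamterene as reference fluorophore.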
# [12] = qHTS assay to test for compound auto fluorescence at 535 nm (green) in HepG2 cell free culture (AID 720686)
# [13] = qHTS assay to test for compound auto fluorescence at 460 nm (blue) in HepG2 cells (AID 720687)
# Procedure, shortened: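 Blue-channel autofluorescence (Ex/Em 405/460 nm, triamterene-equivalent) was measured after 1 hr compound exposure at 37 C, 5% CO2. Cells were HepG2, plated overnight at 37 C in MEM plus 10% FBS.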
# [14] = target: Glucocorticoid receptor (Homo sapiens) (UniProt P04150); test: qHTS assay to identify small molecule agonists of the glucocorticoid receptor (GR) signaling pathway (AID 720691; active = well fitted activation curve with a large enough effect in the signal ratio in the repeat runs, not every such curve was filed as active; the % refers to the signal ratio; also: potency is read from the fitted curve at half-maximal effect)
# Procedure, shortened: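 Measures GR pathway activation through a GRE-beta-lactamase reporter stably integrated in HeLa cells, with 18 h compound treatment at 37 C and fluorescence detection using a FRET substrate.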
# [15] = target: Glucocorticoid receptor (Homo sapiens) (UniProt P04150); test: qHTS assay to identify small molecule antagonists of the glucocorticoid receptor (GR) signaling pathway (AID 720692; active = well fitted inhibition curve with a large enough effect in the signal ratio in the repeat runs, not every such curve was filed as active; the % refers to the signal ratio)
# Procedure, shortened: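 Tox21 10K library screened in concentration-response for blockade of dexamethasone (5 nM final)-induced GRE-bla reporter activity in HeLa cells; 18 h treatment, fluorescence read.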
# [16] = qHTS assay for small molecules that induce genotoxicity in human embryonic kidney cells expressing luciferase-tagged ATAD5 - cell viability (AID 651634; calls by dose curve; also: nearly all actives have a fitted effect of over 25% in size)
# Procedure, shortened: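 15.5 hr compound or vehicle exposure of HEK293T cells expressing luciferase-tagged ATAD5 at 37C; live-cell protease activity is read by fluorescence after 30 min of CellTiter-Fluor.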
# [17] = qHTS assay for small molecule disruptors of the mitochondrial membrane potential (AID 720635); also: potency is read from the fitted curve at half-maximal effect
# Procedure, shortened: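 Mitochondrial membrane potential tracked with Mito-MPS dye, red aggregates (ex 540/em 590 nm) against green monomers (ex 490/em 535 nm). Compound treatment 1 hr at 37C, dye 30 min in HepG2.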
# [18] = qHTS assay to test for compound auto fluorescence at 590 nm (red) in HEK293 cells (AID 720679)
# Procedure, shortened: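 Each well held 2,000 HEK293 cells in medium containing 10% dialyzed FBS. Following 4-5 hr attachment at 37C, 23 nL test compound or DMSO was added; plates sat overnight, and red fluorescence (540/590nm) was recorded.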
# [19] = qHTS assay to test for compound auto fluorescence at 590 nm (red) in HEK293 cell free culture (AID 720683)
# Procedure, shortened: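 Red-channel autofluorescence of compounds in culture medium (DMEM, 10% FBS), no cells, measured at 540/590 nm. Rose Bengal sodium is the reference fluorophore for equivalence.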
# [20] = qHTS assay to test for compound auto fluorescence at 590 nm (red) in HepG2 cell free culture (AID 720684)
# Procedure, shortened: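 Cell-free; medium MEM + 10% FBS; compound or DMSO added by pintool; read Ex 540/Em 590 nm; Rose Bengal sodium as red reference fluorophore.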
# Chain of Glucocorticoid receptor (Homo sapiens) (P04150 whole entry, looked up): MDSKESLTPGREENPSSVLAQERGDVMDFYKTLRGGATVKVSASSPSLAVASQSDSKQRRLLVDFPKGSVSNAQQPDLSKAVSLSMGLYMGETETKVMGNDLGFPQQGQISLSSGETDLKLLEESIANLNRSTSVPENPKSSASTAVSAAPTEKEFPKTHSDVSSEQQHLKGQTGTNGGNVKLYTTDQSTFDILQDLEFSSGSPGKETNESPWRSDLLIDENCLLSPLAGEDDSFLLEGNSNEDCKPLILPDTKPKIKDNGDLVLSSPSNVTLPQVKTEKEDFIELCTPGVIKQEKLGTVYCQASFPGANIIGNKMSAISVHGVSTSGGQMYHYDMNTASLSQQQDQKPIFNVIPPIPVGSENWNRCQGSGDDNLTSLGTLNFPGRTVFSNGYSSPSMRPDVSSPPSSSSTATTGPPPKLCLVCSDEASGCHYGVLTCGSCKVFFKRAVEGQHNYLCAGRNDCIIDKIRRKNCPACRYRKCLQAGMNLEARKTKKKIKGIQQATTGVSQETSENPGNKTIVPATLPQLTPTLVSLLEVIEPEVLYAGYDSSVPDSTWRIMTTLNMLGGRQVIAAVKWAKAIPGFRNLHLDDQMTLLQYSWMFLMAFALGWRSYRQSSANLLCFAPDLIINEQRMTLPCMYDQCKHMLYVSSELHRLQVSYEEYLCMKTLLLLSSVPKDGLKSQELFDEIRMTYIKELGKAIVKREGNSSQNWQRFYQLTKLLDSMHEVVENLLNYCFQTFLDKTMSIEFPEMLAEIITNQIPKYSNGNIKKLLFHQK
Compound,outcome [1],Potency [2],outcome [3],Potency [4],outcome [5],outcome [6],outcome [7],outcome [8],outcome [9],outcome [10],outcome [11],outcome [12],outcome [13],Potency [14],Potency [15],Potency [16],Potency [17],outcome [18],outcome [19],outcome [20]
O=C[C@H](O)[C@@H](O)[C@H](O)[C@H](O)CO,inactive,inactive,inactive,inactive,inactive,inactive,inactive,inactive,inactive,inactive,inactive,inactive,inactive,inactive,inactive,,,,,
CCO[Si](CCC1CCC2OC2C1)(OCC)OCC (stereo unspecified),,inactive,inactive,inactive,inactive,inactive,inactive,inactive,inactive,inactive,inactive,inactive,,inactive,inactive,inactive,inactive,inactive,inactive,
CC(=O)OCC(CCn1cnc2cnc(N)nc21)COC(C)=O,,inactive,inactive,inactive,inactive,inactive,inactive,,inactive,inactive,inactive,inactive,inactive,inactive,inactive,inactive,inactive,inactive,inactive,inactive
CCCCCCCCCCCCCCCCC,,inactive,inactive,inactive,inactive,inactive,inactive,,inactive,inactive,inactive,inactive,inactive,inactive,inactive,inactive,inactive,inactive,inactive,
N[C@@H](C(=O)N[C@@H]1C(=O)N2C(C(=O)O)=C(Cl)CS[C@H]12)c1ccccc1,inactive,inactive,inactive,inactive,inactive,inactive,inactive,inactive,inactive,inactive,inactive,inactive,inactive,inactive,,,,,inactive,inactive
COCCCOCCCOC,,inactive,inactive,inactive,inactive,inactive,inactive,inactive,inactive,inactive,inactive,inactive,inactive,,,inactive,inactive,inactive,inactive,inactive
Cc1ccc(=O)n(-c2ccccc2)c1,inactive,inactive,inactive,inactive,inactive,inactive,inactive,inactive,inactive,inactive,inactive,,inactive,,,,,inactive,inactive,inactive
CCN1CCC[C@H]1CNC(=O)c1cc(S(N)(=O)=O)ccc1OC,inactive,inactive,inactive,inactive,inactive,inactive,inactive,,inactive,,inactive,inactive,inactive,inactive,,,inactive,inactive,inactive,inactive
O=c1[nH]c(=O)n([C@H]2C[C@H](O)[C@@H](CO)O2)cc1I,inactive,,inactive,inactive,inactive,inactive,inactive,,inactive,inactive,inactive,inactive,inactive,,,inactive,inactive,inactive,inactive,inactive
OCCCC1CCCCC1,,inactive,inactive,inactive,inactive,inactive,inactive,,inactive,inactive,inactive,,,,,inactive,inactive,inactive,inactive,
ClC(Cl)(Br)Br,inactive,inactive,inactive,inactive,,inactive,inactive,inactive,,inactive,inactive,,,inactive,inactive,,,inactive,inactive,inactive
N#Cc1ccc(C2CCCc3cncn32)cc1 (stereo unspecified),inactive,inactive,inactive,inactive,inactive,inactive,inactive,,inactive,,inactive,inactive,inactive,inactive,inactive,,,inactive,inactive,inactive
C=CCOCC(CC)(CO)COCC=C,inactive,inactive,inactive,inactive,,inactive,inactive,inactive,inactive,,inactive,inactive,inactive,inactive,,,inactive,inactive,inactive,inactive
Brc1c(NC2=NCCN2)ccc2nccnc12,inactive,,inactive,inactive,,inactive,inactive,,,inactive,inactive,inactive,inactive,inactive,inactive,inactive,,inactive,inactive,inactive
CC(C)(O)C#CC(C)(C)O,inactive,inactive,inactive,inactive,inactive,inactive,inactive,inactive,inactive,,inactive,,inactive,,,,inactive,,inactive,inactive
CCC(=O)OC(C)c1ccccc1 (stereo unspecified),inactive,inactive,inactive,inactive,inactive,inactive,inactive,inactive,inactive,,inactive,inactive,,inactive,,,,inactive,,
COc1ccccc1OCC(O)CN1CCN(CC(=O)Nc2c(C)cccc2C)CC1 (stereo unspecified),inactive,inactive,inactive,inactive,inactive,inactive,inactive,inactive,inactive,inactive,inactive,,inactive,inactive,inactive,,,inactive,,inactive
CC(C)(c1ccc(O)cc1)c1ccc(O)cc1,,inactive,inactive,inactive,inactive,inactive,inactive,inactive,,inactive,inactive,inactive,,,,inactive,6.78 µM (active) and 5.54 µM (active),,inactive,inactive
N=C(N)c1ccc(OCCCOc2ccc(C(=N)N)cc2)cc1,inactive,inactive,inactive,inactive,inactive,inactive,inactive,,inactive,inactive,inactive,inactive,inactive,inactive,,,inactive,inactive,inactive,inactive
Nc1c[n+](N2CCOCC2)no1,,inactive,inactive,inactive,inactive,inactive,inactive,inactive,inactive,inactive,inactive,inactive,,inactive,inactive,inactive,inactive,inactive,inactive,inactive
N=C(N)c1ccc2cc(OC(=O)c3ccc(N=C(N)N)cc3)ccc2c1,inactive,inactive,inactive,inactive,inactive,inactive,inactive,inactive,,inactive,inactive,inactive,,,,,,inactive,,inactive
O=C1CC2CC1C1CCCC21 (stereo unspecified),inactive,,inactive,inactive,inactive,inactive,inactive,,inactive,inactive,inactive,inactive,inactive,54.9 µM (active),inactive,inactive,inactive,inactive,,inactive
CC(C)CCCC(C)N (stereo unspecified),inactive,inactive,inactive,inactive,,inactive,inactive,inactive,inactive,inactive,inactive,,,inactive,inactive,,inactive,inactive,,inactive
CCn1nc(C(=O)O)c(=O)c2cc3c(cc21)OCO3,inactive,inactive,inactive,inactive,inactive,inactive,inactive,inactive,,inactive,inactive,inactive,,inactive,inactive,,,inactive,inactive,inactive
CCOC(=O)c1c(C)n(C)c2ccc(O)cc12,,inactive,inactive,inactive,inactive,inactive,inactive,inactive,inactive,inactive,inactive,inactive,inactive,inactive,inactive,inactive,7.84 µM (active),inactive,inactive,inactive
CCc1ccc(O)c(OC)c1,,inactive,inactive,inactive,inactive,inactive,inactive,,inactive,inactive,inactive,inactive,inactive,inactive,inactive,inactive,,inactive,inactive,
C=C(C)CS(=O)(=O)O,,inactive,inactive,inactive,inactive,inactive,inactive,inactive,inactive,inactive,inactive,inactive,inactive,inactive,inactive,inactive,,,inactive,inactive
